Results as given in PubChem BioAssay AID1159580 (chemical genetic matrix, 2015).
Among all 5,500 compounds or so, about 2,000 (36%) were called active. Inconclusive results (about 18%) are left out. No stated cut-off is given here; in the data, active means normalized growth mostly below about 0.91 (no sharp cut-off); inconclusive means no clear call, values can overlap the other calls; inactive means mostly above about 0.92. Some of the results follow.

Test: chemical genetic growth profiling, strain panel (AID 1159580);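 further: tested at 20 µM; growth read once vehicle control cultures reached saturation at 30 °C; 1 = growth at the plate median or of vehicle wells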
Conditions: S. cerevisiae deletion strains, growth OD
[1] = locus YDL101C, strain DUN1, stronger effect = lower value
[2] = locus YHR030C, strain SLT2, stronger effect = lower value

Measured: normalized growth

O=[N+]([O-])c1cc(C(F)(F)F)ccc1-n1ccc(-c2cccs2)n1
inactive: locus YAR019C, strain CDC15, stronger effect = lower value 0.953 | locus YBL105C, strain PKC1, stronger effect = lower value 0.952 | locus YBR135W, strain CKS1, stronger effect = lower value 0.948 | locus YBR136W, strain MEC1, stronger effect = lower value 0.954 | locus YBR160W, strain CDC28, stronger effect = lower value 0.956 | locus YDL017W, strain CDC7, stronger effect = lower value 0.955 | locus YDL028C, strain MPS1, stronger effect = lower value 0.958 | [1] 0.959 | locus YDL108W, strain KIN28, stronger effect = lower value 0.951 | locus YDL132W, strain cdc53, stronger effect = lower value 0.96 | locus YDL214C, strain PRR2, stronger effect = lower value 0.88 | locus YDR052C, strain DBF4, stronger effect = lower value 0.951 | locus YDR054C, strain cdc34, stronger effect = lower value 0.95 | locus YDR226W, strain ADK1, stronger effect = lower value 0.952 | locus YDR477W, strain SNF1, stronger effect = lower value 0.879 | locus YER123W, strain YCK3, stronger effect = lower value 0.846 | locus YER133W, strain GLC7, stronger effect = lower value 0.846 | locus YFL009W, strain cdc4, stronger effect = lower value 0.952 | locus YFL029C, strain CAK1, stronger effect = lower value 0.952 | locus YFR003C, strain YPI1, stronger effect = lower value 0.951 | locus YFR019W, strain FAB1, stronger effect = lower value 0.945 | locus YFR028C, strain CDC14, stronger effect = lower value 0.952 | locus YGR040W, strain KSS1, stronger effect = lower value 0.882 | locus YGR052W, strain FMP48, stronger effect = lower value 0.933 | locus YGR092W, strain DBF2, stronger effect = lower value 0.754 | locus YHR079C, strain IRE1, stronger effect = lower value 0.87 | locus YHR082C, strain KSP1, stronger effect = lower value 0.968 | locus YHR205W, strain SCH9, stronger effect = lower value 0.913 | locus YIL147C, strain SLN1, stronger effect = lower value 0.957 | locus YJL095W, strain BCK1, stronger effect = lower value 0.863 | locus YJL128C, strain PBS2, stronger effect = lower value 0.897 | locus YJL157C, strain FAR1, stronger effect = lower value 0.84 | locus YJR016C, strain ILV3, stronger effect = lower value 0.958 | locus YJR066W, strain TOR1 (second series), stronger effect = lower value 0.839 | locus YJR066W, strain TOR1, stronger effect = lower value 0.889 | locus YKL048C, strain ELM1, stronger effect = lower value 0.914 | locus YKL067W, strain YNK1, stronger effect = lower value 0.88 | locus YKL101W, strain HSL1, stronger effect = lower value 0.875 | locus YKL193C, strain SDS22, stronger effect = lower value 0.957 | locus YKL203C, strain TOR2, stronger effect = lower value 0.919 | locus YLR133W, strain CKI1, stronger effect = lower value 0.88 | locus YLR403W, strain SFP1, stronger effect = lower value 0.804 | locus YML070W, strain DAK1, stronger effect = lower value 0.87 | locus YMR001C, strain CDC5, stronger effect = lower value 0.947 | locus YMR205C, strain PFK2 (second series), stronger effect = lower value 0.896 | locus YMR277W, strain FCP1, stronger effect = lower value 0.958 | locus YNL006W, strain LST8, stronger effect = lower value 0.956 | locus YNL020C, strain ARK1, stronger effect = lower value 0.861 | locus YNL161W, strain CBK1, stronger effect = lower value 0.949 | locus YNL183C, strain NPR1, stronger effect = lower value 0.92 | locus YNL207W, strain RIO2, stronger effect = lower value 0.947 | locus YNL222W, strain SSU72, stronger effect = lower value 0.965 | locus YNL307C, strain MCK1 (second series), stronger effect = lower value 0.862 | locus YOL078W, strain AVO1, stronger effect = lower value 0.952 | locus YOL136C, strain PFK27, stronger effect = lower value 0.883 | locus YOR061W, strain CKA2, stronger effect = lower value 0.827 | locus YOR119C, strain RIO1, stronger effect = lower value 0.932 | locus YOR231W, strain MKK1, stronger effect = lower value 0.886 | locus YOR329C, strain SCD5, stronger effect = lower value 0.947 | locus YPL031C, strain PHO85, stronger effect = lower value 0.872 | locus YPL153C, strain RAD53, stronger effect = lower value 0.92 | locus YPL204W, strain HRR25, stronger effect = lower value 0.885 | locus YPL209C, strain IPL1, stronger effect = lower value 0.959 | locus YPL256C, strain CLN2, stronger effect = lower value 0.864 | locus YPR025C, strain CCL1, stronger effect = lower value 0.95 | locus YPR106W, strain ISR1, stronger effect = lower value 0.954 | locus YPR111W, strain DBF20, stronger effect = lower value 0.936 | strain NNK1, stronger effect = lower value 0.926 | strain TSCII, stronger effect = lower value 0.955
active: [2] 0.76 | locus YLR113W, strain HOG1, stronger effect = lower value 0.789

FC(F)(F)c1ccnc(-n2ccc(-c3cccs3)n2)n1
inactive: locus YAL013W, strain DEP1, stronger effect = lower value 0.94 | locus YBR229C, strain ROT2, stronger effect = lower value 0.964 | locus YCL061C, strain MRC1, stronger effect = lower value 0.926 | [1] 0.916 | locus YDR150W, strain NUM1, stronger effect = lower value 0.987 | locus YEL061C, strain CIN8, stronger effect = lower value 0.946 | locus YGR078C, strain PAC10, stronger effect = lower value 0.973 | locus YGR229C, strain SMI1, stronger effect = lower value 0.972 | locus YHR087W, strain rtc3, stronger effect = lower value 1.01 | locus YJR043C, strain POL32, stronger effect = lower value 0.963 | locus YJR075W, strain HOC1, stronger effect = lower value 0.964 | locus YKL190W, strain CNB1, stronger effect = lower value 0.952 | locus YLR058C, strain SHM2 (second series), stronger effect = lower value 0.982 | locus YML094W, strain GIM5, stronger effect = lower value 0.887 | locus YMR219W, strain ESC1, stronger effect = lower value 0.995 | locus YMR263W, strain SAP30, stronger effect = lower value 0.955 | locus YNL128W, strain TEP1, stronger effect = lower value 0.953 | locus YNL153C, strain GIM3, stronger effect = lower value 0.955 | locus YNL322C, strain KRE1, stronger effect = lower value 0.994 | locus YNR030W, strain Alg12, stronger effect = lower value 0.891 | locus YPL055C, strain LGE1, stronger effect = lower value 0.881 | locus YPL241C, strain CIN2, stronger effect = lower value 0.9
active: [2] 0.457 | locus YLR039C, strain RIC1, stronger effect = lower value 0.733 | locus YLR085C, strain ARP6, stronger effect = lower value 0.528 | locus YLR262C, strain YPT6, stronger effect = lower value 0.795 | locus YNL298W, strain CLA4 (second series), stronger effect = lower value 0.815 | locus YOL006C, strain TOP1, stronger effect = lower value 0.64 | locus YPR135W, strain CTF4, stronger effect = lower value 0.535
